LYPLA2 counter – counter-screen for PME1 inhibitors: inhibitors of human LYPLA2; inhibition, % at 5.9 µM; AID 2177; 320,000 compounds, 0.38% hits; recombinant LYPLA2, FP-Rh probe fluorescence polarization; O95372;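 active means inhibition above the screen-wide mean plus 3 SD, limit set per campaign, cut at about 26% in these data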;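 further: 0% = LYPLA2 with DMSO and 100% = wells lacking LYPLA2 enzyme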
Fam108B counter – blocks mouse Fam108B hydrolase in RBBP9 counter-screen. recombinant Fam108B, FP-Rh probe fluorescence polarization. inhibition, % at 9.51 µM. 300,000 compounds, 0.33% hits;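 active means inhibition above the screen mean inhibition plus 3 SD, computed separately per campaign, cut at about 18% in these data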;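 further: inhibitors lower polarization as less probe binds the enzyme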
PME-1 primary – PME-1 (human) inhibition; AID 2130; inhibition, % at 5.9 µM; recombinant PME-1, FP-Rh probe fluorescence polarization; 320,000 compounds, 0.53% hits; Q9Y570;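 active means inhibition above the campaign mean of all compounds plus 3 SD, cut at about 26% in these data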;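 further: competitive labeling of PME-1 active site by serine hydrolase directed probe; 0% = PME-1 with DMSO and 100% = wells lacking PME-1 enzyme; inhibitors block probe labeling so polarization falls and inhibition rises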
Target sequence (Q9Y570 whole entry, looked up): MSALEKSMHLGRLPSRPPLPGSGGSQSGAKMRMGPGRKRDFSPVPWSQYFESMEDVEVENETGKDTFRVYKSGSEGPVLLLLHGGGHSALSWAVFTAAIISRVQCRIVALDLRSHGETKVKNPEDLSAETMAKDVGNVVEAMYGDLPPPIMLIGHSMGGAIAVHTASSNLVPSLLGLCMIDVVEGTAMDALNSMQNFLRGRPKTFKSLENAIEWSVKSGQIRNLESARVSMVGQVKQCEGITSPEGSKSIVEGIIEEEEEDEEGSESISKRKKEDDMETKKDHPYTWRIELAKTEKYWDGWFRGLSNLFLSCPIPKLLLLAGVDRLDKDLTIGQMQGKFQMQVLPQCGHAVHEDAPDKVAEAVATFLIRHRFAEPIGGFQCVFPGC
LYPLA1 inh – LYPLA1 (human) inhibition in PME1 counter-screen; O75608; recombinant LYPLA1, FP-Rh probe fluorescence polarization; inhibition, % at 5.9 µM; 320,000 compounds, 0.16% hits;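 active means inhibition above the mean of all tested compounds plus 3 SD, set per campaign, cut at about 14% in these data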;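 further: inhibitors block serine hydrolase probe labeling of LYPLA1 so polarization falls; 0% = enzyme with DMSO and 100% = wells lacking LYPLA1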
Target sequence (O75608 whole entry, looked up): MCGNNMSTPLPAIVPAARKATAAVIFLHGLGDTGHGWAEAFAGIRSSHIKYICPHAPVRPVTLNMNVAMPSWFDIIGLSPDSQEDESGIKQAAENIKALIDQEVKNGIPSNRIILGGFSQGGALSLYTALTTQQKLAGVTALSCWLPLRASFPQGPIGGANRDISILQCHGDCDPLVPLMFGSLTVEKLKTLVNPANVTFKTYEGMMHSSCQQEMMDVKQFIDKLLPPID
PREPL inhibitor – human PREPL enzyme inhibition | Q4J6C6 | recombinant PREPL, fluorescence polarization activity-based probe | inhibition, % at 5.96 µM | 320,000 compounds, 0.68% hits | AID 2751; in the data active means inhibition above about 43%;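 further: 0% = enzyme with DMSO and 100% = wells lacking enzyme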
LYPLA2 confirm – counter-screen for PME1 inhibitors: confirmation of human LYPLA2 inhibitors. shares compounds with LYPLA2 counter. recombinant LYPLA2, FP-Rh probe fluorescence polarization. inhibition, % at 5.9 µM. 1,100 compounds, 72% hits. AID 2232;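 active means mean inhibition across replicates above the hit cutoff set in the primary screen, cut at about 26% in these data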;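 further: blocked labeling of the enzyme by serine hydrolase FP-Rh probe lowers polarization; 0% = enzyme with DMSO and 100% = wells lacking LYPLA2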
LYPLA2 ABPP – inhibitors of human LYPLA2; inhibition, % at 20 µM; 150 compounds, 30% hits; shares compounds with LYPLA2 counter; AID 652029; rhLYPLA2 in mouse brain proteome, gel ABPP FP-Rh;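 active means inhibition of LYPLA2 enzyme probe labeling above about 50%, limit read from the data; inactive means inhibition below that limit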;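 further: loss of FP-Rh probe labeling of the LYPLA2 gel band measured as band density; 0% = DMSO only control band and 100% = blank gel background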
Numbers without * were called inactive; nt = no result shown. Shown are actives, neighbours in structure and some others; about 1.3% of the full set was active somewhere.

SMILES	LYPLA2 counter	Fam108B counter	PME-1 primary	LYPLA1 inh	PREPL inhibitor	LYPLA2 confirm	others
CCOC(=O)CSc1nnc(CCCCCN2C(=O)c3cccc4cccc(c34)C2=O)o1	4.1	0.5	-9.3	-0.2	13.4	nt
CCOC(=O)N1CCN(C(c2ccc(C(C)C)cc2)c2sc3nc(C)nn3c2O)CC1 (configuration not stated)	68.6*	-8.6	-11.7	-0.7	-13.1	67.4*
O=C1C2CCCN2C(=O)N1CCCCN1CCN(c2cccc(Cl)c2)CC1 (configuration not stated)	39.3*	1.0	-1.6	1.5	21.3	35.8*
CCCCCCN1CC(=O)N2Cc3[nH]c4ccccc4c3C[C@H]2C1=O	58.4*	-0.3	3.9	-1.0	11.8	57.7*	LYPLA2 ABPP=35.0
CCCCCN1CC(=O)N2Cc3[nH]c4ccccc4c3C[C@H]2C1=O	55.8*	-4.8	-1.9	-0.6	15.7	56.0*	LYPLA2 ABPP=38.0
Cc1coc2c1C(=O)C(=O)c1c-2ccc2c1CCCC2(C)C	34.9*	7.5	7.9	5.2	9.9	56.3*
O=C(NC(=S)Nc1ccc(Cl)c(C(=O)O)c1)c1cccc(COc2ccccc2)c1	37.0*	-3.9	-7.7	6.6	8.4	38.0*
COc1cc(/C=N\NC(=O)c2ccccc2F)ccc1Oc1ccc([N+](=O)[O-])cn1	30.6*	0.3	3.0	-1.6	-50.9	23.5
CCCc1nn(C)c2c1C(c1cccnc1)C(C#N)=C(N)O2 (configuration not stated)	28.6*	2.6	1.6	2.2	-0.9	-0.6
CN(Cc1nc(-c2ccncc2)no1)S(=O)(=O)c1ccc(Br)cc1	37.2*	-2.3	9.1	5.3	-28.6	35.5*
O=C(O)CC1NC(=S)N(c2ccccc2)C1=O (configuration not stated)	-2.3	-1.3	2.2	0.0	18.2	nt
CC(=O)c1ccc(N2CCN(c3ccc(S(=O)(=O)NCCN(C)C)cc3[N+](=O)[O-])CC2)cc1	28.1*	3.2	2.3	4.3	25.9	31.2*
O=C(Nc1nccs1)[C@@H]1CC=C[C@@H]2CCN(Cc3ccccc3)C(=O)[C@@H]21	-7.6	0.8	-0.1	-2.1	-3.8	nt
O=C(CSc1ccccc1[N+](=O)[O-])NC1CCS(=O)(=O)C1 (configuration not stated)	2.3	-0.7	2.4	-1.4	4.5	nt
COc1ccc(OC)c(CCNC(=O)c2ccc3c(=O)[nH]c4c(C(=O)NC(C)C)sc(=S)n4c3c2)c1	9.0	15.1	24.3	-1.2	26.9	nt
O=C(Nc1ccc(S(=O)(=O)N2CCOCC2)cc1)c1cc(S(=O)(=O)N2CCOCC2)ccc1Cl	39.5*	0.8	-2.1	7.7	2.2	38.5*
COc1ccc(-c2noc(CN(C)C(=O)c3ccoc3C)n2)cc1	2.5	-0.8	1.5	-1.8	8.7	nt
COc1ccc(NC(=O)c2cc(F)c(F)cc2Cl)cc1Cl	27.5*	-1.0	2.2	2.6	1.4	19.9
O=C1CCCN1CCC1CCN(C2CC(=O)N(c3ccc(Cl)cc3)C2=O)CC1 (configuration not stated)	32.8*	2.2	2.2	4.7	6.9	34.5*
COc1ccc(C(=O)ON=C2CCCc3nonc32)cc1	nt	nt	nt	nt	nt	nt	LYPLA2 ABPP=6.0
CCCCOC(=O)c1ccc(NC(=O)C(=O)NCc2ccco2)cc1	-1.3	0.4	-0.5	0.6	-6.6	nt
CCOC(=O)CCCSc1nc2sc3c(c2c(=O)[nH]1)CCC3	-3.5	-1.4	-13.0	-0.1	4.6	nt
O=C(O)c1cccc(N2C(=O)c3ccc(Oc4ccc(Cl)cc4)cc3C2=O)c1	52.6*	-2.0	1.0	-2.9	8.0	67.6*	LYPLA2 ABPP=55.0*
Cc1ccc(NC(=O)C[n+]2cc(-c3ccc(C)cc3)n3c2CCC3)cc1	2.9	-0.2	2.7	2.0	14.6	nt
C=CC[C@@H](CC(=O)N[C@H](CO)Cc1ccccc1)C(=O)N[C@H](COC(=O)[C@@H](CC=C)Cc1ccc(F)cc1)Cc1ccccc1	nt	nt	nt	nt	-1.7	nt
SMILES	LYPLA2 counter	Fam108B counter	PME-1 primary	LYPLA1 inh	PREPL inhibitor	LYPLA2 confirm	others
CCOc1cc(C=C(C#N)C#N)ccc1Oc1ccc([N+](=O)[O-])cn1	7.1	0.5	-1.7	-3.9	-12.6	nt
Cc1cc(Cl)ccc1NC(=O)CCC(=O)N/N=C/c1cc([N+](=O)[O-])ccc1O	1.3	-1.1	4.4	-1.1	1.6	nt
CCCCCC1CC(CC(=O)Nc2ccc([N+](=O)[O-])cc2)C(=O)O1 (configuration not stated)	35.9*	-6.4	-4.2	0.9	-15.3	31.5*
CC(C)NC(=O)NC(=O)CN1c2cccc3cccc(c23)S1(=O)=O	0.7	-1.8	5.0	-0.7	2.3	nt
O=C(COC(=O)c1ccc(O)cc1)Nc1cc(C(F)(F)F)ccc1N1CCOCC1	6.6	nt	-2.0	-0.7	21.9	nt
Cc1nc([N+](=O)[O-])cn1CC(=O)Nc1ccc(F)c(Cl)c1	44.7*	1.5	-6.2	-0.9	-21.2	59.1*	LYPLA2 ABPP=70.0*
O=C(CSc1nncs1)Nc1ccc(N2CCCCC2)cc1	-0.6	nt	-4.2	-1.4	0.6	nt
CN(CC(=O)Nc1ccc(Cl)cc1)C(=O)c1cccc(S(=O)(=O)NCc2ccccc2)c1	4.2	0.4	7.8	0.7	7.4	nt
CN(Cc1nc(-c2ccncc2)no1)S(=O)(=O)c1ccc(Cl)cc1	28.3*	2.3	-1.2	2.1	-2.6	30.4*
CC(=C/c1ccc(C(C)C)cc1)/C=N/NC(=O)Cn1nnnc1N	40.1*	-1.2	-5.7	1.1	6.7	39.8*
Cc1ccc(NC(=O)Cn2c([N+](=O)[O-])cnc2C)cc1Cl	57.0*	1.4	5.4	-2.0	23.4	51.0*	LYPLA2 ABPP=67.0*
O=C(CSc1ccccc1)N1CCCC(N2CCN(c3cccc(Cl)c3)CC2)C1 (configuration not stated)	69.3*	-3.1	5.5	9.1	-1.1	64.0*	LYPLA2 ABPP=48.0
C#CCn1c(=NC(=O)CN2C(=O)CCC2=O)sc2cc(S(N)(=O)=O)ccc21	32.5*	-0.8	1.1	-3.0	0.1	47.0*
c1ccc(OCc2nc3c4c(ncn3n2)-c2ccccc2CC42CCCC2)cc1	0.4	0.7	2.0	-0.5	5.7	nt
O=C(c1ccc2nsnc2c1)N1CCN(c2ccc([N+](=O)[O-])cc2)CC1	26.6*	1.6	10.9	6.0	24.5	22.3
COc1ccc(N(CC(=O)NCCSc2ccccc2)S(=O)(=O)c2ccccc2)c(OC)c1	nt	nt	nt	nt	-9.4	nt
Cc1ccc(N2C(=O)c3ccc(C(=O)N4CCN(Cc5ccccc5)CC4)cc3C2=O)cc1	32.6*	1.1	2.4	1.5	13.2	27.1*
O=C(CNS(=O)(=O)c1ccc(F)cc1)N1CCCC1	9.2	1.9	-0.5	2.5	9.9	nt
CCN(CC)c1ccc(/C=C(\C#N)C(N)=S)cc1	-2.4	-1.6	1.7	1.1	-0.6	nt
Cc1nc2ccccn2c1-c1csc(NCc2ccco2)n1	4.6	4.4	14.9	0.7	15.3	nt
O=C(O)c1ccc(-c2cccc(Cl)c2)o1	0.9	1.0	3.2	-0.2	-4.1	nt
COc1ccc(C(=O)C(C)Sc2nnc(C3CC3)n2C2CC2)cc1 (configuration not stated)	4.7	nt	3.2	-1.3	5.2	nt
NC(=O)c1ccsc1NC(=O)c1ccc([N+](=O)[O-])o1	nt	nt	nt	nt	12.6	nt
CC(=O)Nc1c2c3c(cccc3n(C)c1=O)C(=O)c1ccccc1-2	2.7	3.0	2.2	4.1	12.4	nt

Compound activity (PubChem)
